From PubChem BioAssay (NCATS) come the findings set out here.

For assay [1], the target named is Rap guanine nucleotide exchange factor 3 (Homo sapiens) (UniProt O95398). The assay can be described thus: Confirmatory qHTS for antagonist of cAMP-regulated guanine nucleotide exchange factor 3 (EPAC1) (AID 1645880). Also: nearly all actives have a fitted effect of over 55% in size. Also: potency is read from the fitted curve at half-maximal effect. In short, it runs like this: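 Released BODIPY-GDP fluoresces less than Rap1-bound BODIPY-GDP; the signal is followed at 480/540 nm at 5-min intervals over 30 min, after 5 min at room temperature. Reactions contain 100 nM EPAC1, 250 nM RAP1B-BODIPY-GDP and 50 uM GDP; results are normalized to ATA and DMSO.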
Sequence of Rap guanine nucleotide exchange factor 3 (Homo sapiens) (O95398 whole entry, looked up): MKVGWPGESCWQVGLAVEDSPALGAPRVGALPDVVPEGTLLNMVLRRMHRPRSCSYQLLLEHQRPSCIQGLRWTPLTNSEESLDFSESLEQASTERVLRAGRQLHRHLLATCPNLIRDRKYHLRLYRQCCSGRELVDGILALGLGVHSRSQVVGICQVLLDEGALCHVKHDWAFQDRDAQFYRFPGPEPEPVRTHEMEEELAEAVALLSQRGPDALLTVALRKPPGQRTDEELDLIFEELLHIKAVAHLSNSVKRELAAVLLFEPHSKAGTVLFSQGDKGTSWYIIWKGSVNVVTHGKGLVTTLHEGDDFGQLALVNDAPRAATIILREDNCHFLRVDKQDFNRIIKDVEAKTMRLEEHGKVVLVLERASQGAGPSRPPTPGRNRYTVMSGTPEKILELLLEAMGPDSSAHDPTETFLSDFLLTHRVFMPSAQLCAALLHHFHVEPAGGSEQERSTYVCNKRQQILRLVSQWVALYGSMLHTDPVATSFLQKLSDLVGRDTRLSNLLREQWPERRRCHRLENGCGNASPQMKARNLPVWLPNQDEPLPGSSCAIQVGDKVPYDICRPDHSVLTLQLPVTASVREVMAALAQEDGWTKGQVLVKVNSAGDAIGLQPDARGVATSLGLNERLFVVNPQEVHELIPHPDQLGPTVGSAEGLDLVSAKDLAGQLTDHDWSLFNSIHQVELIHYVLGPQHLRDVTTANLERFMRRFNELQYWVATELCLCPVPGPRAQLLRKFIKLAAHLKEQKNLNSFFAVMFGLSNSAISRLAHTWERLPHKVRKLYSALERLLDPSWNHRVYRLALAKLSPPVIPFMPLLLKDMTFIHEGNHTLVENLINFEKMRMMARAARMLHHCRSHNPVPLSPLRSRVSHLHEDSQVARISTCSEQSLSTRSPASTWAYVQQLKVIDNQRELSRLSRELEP

For assay [2] the target is unchanged. Put plainly: Confirmatory qHTS for agonist of cAMP-regulated guanine nucleotide exchange factor 3 (EPAC1) (AID 1645881). Also: nearly all actives have a fitted effect of over 75% in size. Also: potency is read from the fitted curve at half-maximal effect.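 As to activation: EPAC1 catalysed release of BODIPY-GDP from Rap1B seen as fluorescence loss; 100% = effect of cAMP agonist control.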
Assay [3] has as its target Rap guanine nucleotide exchange factor 4 (Homo sapiens) (UniProt Q8WZA2). Put plainly: Confirmatory qHTS for agonist of cAMP-regulated guanine nucleotide exchange factor 4 (EPAC2) (AID 1645884).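 Also: nucleotide exchange releases bodipy-GDP from Rap1 and this lowers its fluorescence; nearly all actives have a fitted effect of over 65% in size.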 Also: potency is read from the fitted curve at half-maximal effect. As to activation: % is scaled to controls: 0 for no effect and ±100 for the full control effect.
The target is the same in assay [4]. Put plainly: Confirmatory qHTS for antagonist of cAMP-regulated guanine nucleotide exchange factor 4 (EPAC2) (AID 1645885). Also: nearly all actives have a fitted effect of over 25% in size. As to activity change, negative = inhibition: % is scaled to controls: 0 for no effect and ±100 for the full control effect.
For assay [5], the target named is Rap guanine nucleotide exchange factor 3 (Homo sapiens) (UniProt O95398). The assay can be described thus: Counterscreen qHTS for antagonist of cAMP-regulated guanine nucleotide exchange factor 3 (EPAC1) (AID 1645888). Also: % of control where 0% means no effect. In short, it runs like this:
(§1)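 Rap1B-BODIPY-GDP 250 nM + GDP 50 uM; cpds 7-pt, final 9.74 nM–152 uM (activator mode) or from 7.32 nM upwards (inhibitor mode); RT; FI 480/540 nm at 5 and 30 min, then ± cAMP, reread.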

Assay [6] has the same target. The assay can be described thus: Counterscreen qHTS for agonist of cAMP-regulated guanine nucleotide exchange factor 3 (EPAC1) (AID 1645889). Also: % of control where 0% means no effect; nearly all actives have a fitted effect of over 40% in size. The method, boiled down: as §1

Inconclusive results are not listed. Values without a mark were called inactive. Activity calls are given as the source filed them. Calls follow the shape of the dose curve; as a rule, active = well fitted curve in the direction sought with a large enough effect; inconclusive = small, poorly fitted or top-dose-only effect, or another doubt; inactive = no such curve, though single readings can be large; an effect the other way counts as inactive or inconclusive.

Sequence of Rap guanine nucleotide exchange factor 4 (Homo sapiens) (Q8WZA2 whole entry, looked up): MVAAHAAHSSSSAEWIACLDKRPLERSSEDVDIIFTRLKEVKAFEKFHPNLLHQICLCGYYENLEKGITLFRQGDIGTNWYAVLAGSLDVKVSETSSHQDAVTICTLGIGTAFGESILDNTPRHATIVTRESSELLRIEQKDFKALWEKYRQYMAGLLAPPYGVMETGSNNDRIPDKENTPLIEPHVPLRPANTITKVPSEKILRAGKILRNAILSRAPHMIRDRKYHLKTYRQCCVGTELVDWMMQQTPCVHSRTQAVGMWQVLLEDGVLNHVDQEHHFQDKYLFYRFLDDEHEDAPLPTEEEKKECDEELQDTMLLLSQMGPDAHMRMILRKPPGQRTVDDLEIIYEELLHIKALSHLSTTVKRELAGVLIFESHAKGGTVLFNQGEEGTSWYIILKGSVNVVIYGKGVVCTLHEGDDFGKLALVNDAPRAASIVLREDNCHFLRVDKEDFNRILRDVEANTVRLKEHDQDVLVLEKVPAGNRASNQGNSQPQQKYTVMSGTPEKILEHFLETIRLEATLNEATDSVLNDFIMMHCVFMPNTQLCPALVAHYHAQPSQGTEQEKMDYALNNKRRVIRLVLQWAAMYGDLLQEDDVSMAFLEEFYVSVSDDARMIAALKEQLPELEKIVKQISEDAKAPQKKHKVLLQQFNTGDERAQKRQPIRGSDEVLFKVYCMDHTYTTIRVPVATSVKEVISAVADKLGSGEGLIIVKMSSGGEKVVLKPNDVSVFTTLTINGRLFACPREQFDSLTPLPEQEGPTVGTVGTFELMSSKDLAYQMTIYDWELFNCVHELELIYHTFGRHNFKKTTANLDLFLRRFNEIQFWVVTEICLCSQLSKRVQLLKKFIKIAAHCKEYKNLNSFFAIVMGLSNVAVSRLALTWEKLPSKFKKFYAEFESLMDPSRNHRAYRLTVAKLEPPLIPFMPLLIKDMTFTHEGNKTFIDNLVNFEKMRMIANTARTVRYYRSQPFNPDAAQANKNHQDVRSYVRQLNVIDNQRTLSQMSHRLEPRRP

Regarding `CCOc1ccc(-n2c(SCC(=O)Nc3ccccc3OC)nc3c(oc4ccccc43)c2=O)cc1`, the Potency entry in assay [1], in assay [2], in assay [3], in assay [4], in assay [5] and in assay [6] was “inactive” throughout.
`COc1ccccc1-n1c(-c2ccccc2)c[n+]2c1CCc1ccccc1-2`: the Potency entry in assay [1], in assay [2], in assay [3], in assay [4], in assay [5] and in assay [6] was “inactive” in each case.
On to `Cc1ccc(C)c(NC(=O)CN(C)C(=O)c2cccc(S(=O)(=O)N3CCCC3)c2)c1`, for which the Potency entry in assay [1], in assay [2], in assay [3], in assay [4], in assay [5] and in assay [6] was “inactive” each time.
For `Oc1ccc(NCc2ccccc2OCc2ccccc2)cc1`, the Potency result in assay [1], in assay [2], in assay [3], in assay [4] and in assay [5] was “inactive” throughout. In addition, the activation in assay [6] is 20.2% [at 30.8 µM].
For the compound `O=C1CSC2(C(=O)N(Cc3cccc(C(F)(F)F)c3)c3ccccc32)N1c1ccc(F)c(F)c1` (stereo unspecified), the Potency entry in assay [1], in assay [2], in assay [3], in assay [4], in assay [5] and in assay [6] was “inactive” throughout.
As to `COc1ccccc1OCCCSc1nc(-c2ccc(C(C)(C)C)cc2)nc2cc(=O)[nH]n12`, in assay [1], the Potency was 67.5 µM (active). Moreover, the Potency result in assay [2], in assay [3], in assay [4], in assay [5] and in assay [6] was “inactive” throughout.
Turning to `COc1ccc(NC(=O)CS(=O)(=O)Cc2ccccc2)c([N+](=O)[O-])c1`, the Potency entry in assay [1], in assay [2] and in assay [4] was “inactive” in each case. Also, the activation was 7.06% [at 17.1 µM, percent relative to cAMP agonist control] in assay [3] and 8.04% [at 30.8 µM] in assay [6]. Further, the activity change, negative = inhibition in assay [5] is -9.05% [at 30.8 µM].
Turning to `Cc1ccc(-n2nc3c(=O)n(CCCC(=O)NCc4ccccc4F)nc(C)c3c2C)cc1`, the Potency entry in assay [1], in assay [2], in assay [3], in assay [4], in assay [5] and in assay [6] was “inactive” throughout.
For `Cc1nn(-c2ccccc2)c(Cl)c1/C=C1\SC(=S)NC1=O`, in assay [1], the Potency is 12 µM (active). The Potency entry in assay [2], in assay [3], in assay [4], in assay [5] and in assay [6] was “inactive” each time.
Regarding `O=C(CNC(=O)c1sc2ccccc2c1Cl)Nc1ccccc1F`, the Potency result in assay [1], in assay [2] and in assay [4] was “inactive” each time. Besides, the activation was 11.8% [at 17.1 µM, percent relative to cAMP agonist control] in assay [3] and 2.6% [at 30.8 µM] in assay [6]. In assay [5], the activity change, negative = inhibition was -19.6% [at 30.8 µM].
Take `Cc1ccc(-c2csc(NS(=O)(=O)c3cccc(F)c3)n2)o1`: in assay [1], the Potency is 14.1 µM (active). For the same compound, the Potency result in assay [2] and in assay [4] was “inactive” throughout. The activation is -0.922% [at 17.1 µM, percent relative to cAMP agonist control] in assay [3] and 14.9% [at 30.8 µM] in assay [6]. The activity change, negative = inhibition in assay [5] is -6.02% [at 30.8 µM].
Regarding `Nc1ncnc2c1nc(Br)n2[C@@H]1O[C@@H]2COP(=O)(O)O[C@H]2[C@H]1O`, the Potency in assay [1] is 5.36 µM (active); in assay [2], 7.08 µM (active); in assay [3], 2.24 µM (active). The Potency entry in assay [4], in assay [5] and in assay [6] was “inactive” in each case.
Take `CCOC(=O)C1=NNC2(CC(=O)N(c3cc(C)cc(C)c3)C2=O)C1` (stereo unspecified): the Potency result in assay [1], in assay [2], in assay [3], in assay [4], in assay [5] and in assay [6] was “inactive” in each case.
Take `Cc1csc(SCC(=O)NC23CC4CC(CC(C4)C2)C3)n1`: the Potency result in assay [1], in assay [2] and in assay [4] was “inactive” each time. In addition, the activation in assay [3] was 1.39% [at 17.1 µM, percent relative to cAMP agonist control]; in assay [6], 22.6% [at 30.8 µM]. The activity change, negative = inhibition in assay [5] was -23.6% [at 30.8 µM].
For `CCc1ccc(-c2nc(CS(=O)CC(=O)NCc3cccnc3)c(C)o2)cc1` (stereo unspecified), the Potency result in assay [1], in assay [2], in assay [3], in assay [4], in assay [5] and in assay [6] was “inactive” throughout.
As for `CCOC(=O)C1CCN(C(=O)c2cccc(S(=O)(=O)N(CC)c3ccccc3)c2)CC1`, the Potency entry in assay [1], in assay [2], in assay [3], in assay [4], in assay [5] and in assay [6] was “inactive” in each case.
Turning to `Cn1c(=O)cc(N2CCN(C(=O)c3ccco3)CC2)[nH]c1=O`, the Potency result in assay [1], in assay [2], in assay [3], in assay [4], in assay [5] and in assay [6] was “inactive” in each case.
As for `CCOC(=O)C1CCCN(c2c(NCCN3CCCCC3C)c(=O)c2=O)C1` (stereo unspecified), the Potency entry in assay [1], in assay [2], in assay [3], in assay [4], in assay [5] and in assay [6] was “inactive” in each case.
`CC1CC(C)CN(c2nc3c(c(=O)n(C)c(=O)n3C)n2CCSc2ncccn2)C1` (stereo unspecified): the Potency result in assay [1], in assay [2] and in assay [4] was “inactive” in each case. Moreover, the activation in assay [3] was 0.98% [at 17.1 µM, percent relative to cAMP agonist control]; in assay [6] it was 6.66% [at 30.8 µM]. In addition, the activity change, negative = inhibition in assay [5] was 1.05% [at 30.8 µM].
As for `Cc1cc2nc3c(=O)n(CCc4ccccc4)c(=O)[nH]c3nc2cc1N`, the Potency in assay [1] was 12.6 µM (active). The Potency result in assay [2] and in assay [4] was “inactive” throughout. The activation in assay [3] is 3.45% [at 17.1 µM, percent relative to cAMP agonist control]; in assay [6] it was 15.2% [at 30.8 µM]. For the same compound, in assay [5], the activity change, negative = inhibition was -6.16% [at 30.8 µM].
For `COc1ccccc1Cc1nc2ccccc2nc1SCC(=O)Nc1ccccc1C(F)(F)F`, the Potency result in assay [1], in assay [2], in assay [3], in assay [5] and in assay [6] was “inactive” in each case. For the same compound, the outcome in assay [4] is “inactive [at 12.7 µM]”.
